Laboratory results taken from PubChem BioAssay.
Results filed as inconclusive are left out. Active and inactive are the calls of the source.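 Rule for the calls, unless noted: active = viability at or below 10% of carrier control in both of two separate runs; inconclusive = viability at or below 10% in only one of the two runs; inactive = the rest.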

Legend:
[1] = reducers of endogenous Her2 protein level, primary screen, SKBR3 breast tumor cells, AlphaScreen, ATP viability (AID 461;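 active = Her2 level under about 52% in both replicate screens, with viability over 70% of control, limit read from the data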;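 for Her2 level: lower value means less Her2 protein in the cells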;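 for viability: percent of carrier control wells set as 100% viability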); details: 18-24 h, measured here: SKBR3 viability, ATP luminescence, at 10 µM
[2] = target: Receptor tyrosine-protein kinase erbB-2 (Homo sapiens) (UniProt P04626); test: as above; details: 18-24 h, at 10 µM, stronger effect = lower value
Sequence of Receptor tyrosine-protein kinase erbB-2 (Homo sapiens) (P04626 whole entry, looked up): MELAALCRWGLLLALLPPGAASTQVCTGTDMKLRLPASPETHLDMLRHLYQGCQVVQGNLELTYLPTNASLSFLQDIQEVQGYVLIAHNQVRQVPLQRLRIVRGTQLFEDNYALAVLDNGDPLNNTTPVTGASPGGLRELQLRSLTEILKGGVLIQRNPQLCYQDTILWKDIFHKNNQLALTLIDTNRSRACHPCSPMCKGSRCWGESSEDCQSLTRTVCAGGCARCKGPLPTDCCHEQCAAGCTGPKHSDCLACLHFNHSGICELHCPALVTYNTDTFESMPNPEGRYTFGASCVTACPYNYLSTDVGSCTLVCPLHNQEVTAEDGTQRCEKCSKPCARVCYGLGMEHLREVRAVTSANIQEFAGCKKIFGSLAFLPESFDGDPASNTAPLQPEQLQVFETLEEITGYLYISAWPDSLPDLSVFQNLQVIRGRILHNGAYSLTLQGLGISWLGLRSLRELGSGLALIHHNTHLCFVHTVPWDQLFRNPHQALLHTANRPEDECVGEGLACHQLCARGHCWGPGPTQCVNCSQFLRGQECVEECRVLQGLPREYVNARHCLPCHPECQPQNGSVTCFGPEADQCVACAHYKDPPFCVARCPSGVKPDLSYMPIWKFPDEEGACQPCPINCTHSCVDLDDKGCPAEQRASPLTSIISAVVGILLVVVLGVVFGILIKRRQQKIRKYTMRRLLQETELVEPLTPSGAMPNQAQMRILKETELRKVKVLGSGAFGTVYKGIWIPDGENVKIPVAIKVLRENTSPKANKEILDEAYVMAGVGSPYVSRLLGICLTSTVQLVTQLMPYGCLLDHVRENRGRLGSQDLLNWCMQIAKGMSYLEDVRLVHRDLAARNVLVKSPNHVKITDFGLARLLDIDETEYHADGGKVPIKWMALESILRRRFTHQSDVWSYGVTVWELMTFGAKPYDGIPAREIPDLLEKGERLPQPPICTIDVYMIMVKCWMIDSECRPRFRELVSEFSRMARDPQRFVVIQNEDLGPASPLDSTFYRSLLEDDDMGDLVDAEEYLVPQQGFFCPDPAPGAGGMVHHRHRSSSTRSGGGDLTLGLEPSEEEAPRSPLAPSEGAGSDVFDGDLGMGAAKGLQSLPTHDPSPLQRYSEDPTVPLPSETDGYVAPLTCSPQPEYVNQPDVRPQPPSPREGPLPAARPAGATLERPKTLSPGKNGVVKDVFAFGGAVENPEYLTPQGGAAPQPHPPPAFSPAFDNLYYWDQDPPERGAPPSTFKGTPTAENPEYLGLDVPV

[3] = SK-BR-3 cell growth inhibitors, pilot screen, 24 h, human (AID 572); details: SK-BR-3 viability, CellTiter-Glo luminescence, at 10 µM, stronger effect = lower value;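 note: compound exposure lasted between 18 and 24 h rather than exactly 24 h; 100% = carrier-treated control wells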
[4] = HUVEC growth inhibition – cell-based, human, primary screen (AID 575;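 active = viability at or below 30% in both replicate assays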;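 note: 100% = median of untreated cell wells with 0.1% DMSO on each plate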); details: HUVEC proliferation, CellTiter-Glo luminescence, 72 h; at 10 µM; stronger effect = lower value
[5] = growth inhibitors of H69AR lung tumor, primary screen, human, duplicate replicates (AID 580;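 active = viability at or under a set limit in both replicates, limit being median viability minus 3 SD, cut at about 48% in these data, passing the limit was not always enough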;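 note: 100% = mean luminescence of untreated wells and 0% = no signal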); details: H69AR lung tumor cells viability, ATP luminescence, 72 h; at 10 µM; stronger effect = lower value
[6] = reversal of MRP1-mediated doxorubicin resistance, pilot screen, H69AR cells, doxorubicin co-treatment (AID 601;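 active = viability loss from added drug above about 55%, and viability with drug at most 40%, in both replicates, limit read from the data, passing the limit was not always enough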); details: CellTiter-Glo, 72 h, at 10 µM; for differential viability (reversal): stronger effect = higher value
[7] = 384-well plate pilot, post-Golgi transport modulator project, inhibition of yeast transport mutant growth (AID 636; in the data active = inhibition above about 31%); details: absorbance 615 nm, about 18 h, stronger effect = higher value
[8] = growth suppression of yeast trafficking mutant, preliminary HTS, modulators of trafficking downstream of Golgi apparatus project, 1536-format plate, OD 615 nm (AID 637; in the data active = inhibition above about 30%); details: yeast transport mutant growth, absorbance 615 nm, 18 h; stronger effect = higher value
[9] = OD615 S. cerevisiae growth inhibition, permissive medium, pilot counter-assay, permissive growth control for S. cerevisiae lifespan shortening project (AID 705;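 active = growth inhibition above 25% in both replicates, a cutoff set 3 SD above the mean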); details: OD615, 24 h, at 10 µM, stronger effect = higher value
[10] = Restrictive medium S. cerevisiae growth inhibition, OD615, pilot screen of yeast lifespan reduction project, restrictive growth control (AID 706;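 active = growth inhibition above a set limit, 3 SD over mean compound inhibition, in both replicates, cut at about 43% in these data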;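 note: modified DeaD lifespan yeast strain shifted to restrictive glucose medium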); details: OD615, 48 h, at 10 µM, stronger effect = higher value
[11] = viability gain of MRP-1-high H69AR cells under doxorubicin, pilot screen, MRP-1 activator project, CellTiter-Glo, duplicate (AID 807;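 active = viability increase at or above a cutoff of the median across tested compounds plus 3 SD, cut at about 8.5% in these data, passing the limit was not always enough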;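 note: compound pretreatment 18-22 h then 72 h combined with doxorubicin; 0% = doxorubicin alone and 100% = vehicle without doxorubicin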); details: H69AR viability with doxorubicin, CellTiter-Glo luminescence; at 10 µM; stronger effect = higher value
[12] = growth suppression of beta-catenin knockout HCT116, pilot screen, human colon tumor cells (AID 823;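 active = cell viability at or below a set limit in both duplicate runs, the limit being the all-compound median minus 4 SD, cut at about 23% in these data, passing the limit was not always enough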;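 note: 0% = wells killed by 20 µM Hyamine and 100% = untreated DMSO cell wells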); details: CellTiter-Glo, 60 h, at 10 µM, stronger effect = lower value
[13] = growth suppression of PTEN-deleted HCT116, pilot screen, cell-based, HCT116 clonal line, CellTiter-Glo (AID 824;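 active = viability at or below 27.92% in each of two runs, the all-compound median minus 4 SD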;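 note: 0% = 20 µM Hyamine control and 100% = vehicle cell control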); details: 60 h, at 10 µM, stronger effect = lower value
[14] = inhibitors of the yeast RAM network, pilot screen, dse1pr::URA3 reporter, 5-FOA selection (AID 869;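 active = inhibition over a set limit, the all-compound mean plus 3 SD, in both replicate runs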;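 note: 0% = DMSO wells with no growth and 100% = 10 µM 1-NA-PP1 with full growth; RAM network block rescues cells from 5-FOA so hits raise OD615 growth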); details: S. cerevisiae dse1pr::URA3 5-FOA growth, OD615, 2 d; at 10 µM; stronger effect = higher value; strain carries analog-sensitive mutant Cbk1 kinase
[15] = RAM signaling pathway blockade in yeast – S. cerevisiae, Pdr1DBD-CYC8 efflux-inhibited sensitized strain, primary screen (AID 1298;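 active = RAM network inhibition above 8.4% in each of two replicates, 3 SD over the compound average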;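 note: 0% = DMSO untreated cells without growth and 100% = 10 µM 1-NA-PP1 full growth; higher means more yeast growth rescued from 5-FOA killing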); details: S. cerevisiae cbk1-as DSE1-URA3 strain, 5-FOA growth OD615, 2 d; at 50 µM; stronger effect = higher value
[16] = H69AR cells + 2 uM doxorubicin, measured here: viability with 2 uM doxorubicin, stronger effect = lower value
[17] = H69AR cells, compound alone cytotoxicity

Compound | viability [1] [%] | Her2 level [2] | viability [3] | viability [4] | viability [5] | differential viability (reversal) ([6]; H69AR cells + 2 uM doxorubicin) | viability [6, 16] [%] | viability [6, 17] [%] | inhibition [7] | inhibition [8] | growth inhibition [9] | growth inhibition [10] | viability increase [11] | viability [12] | viability [13] | inhibition [14] | RAM network inhibition [15]
O=C1CC(c2cccnc2)c2cc3c(cc2N1)OCO3 (stereo unspecified) | 99.5 | 108% (inactive) | 99.5% (inactive) | 88.7% (inactive) | 104% (inactive) | 18.4% (inactive) | 85.7 | 104 | -0.13% (inactive) | -9.18% (inactive) | -2.55% (inactive) | 1.1% (inactive) | -1.75% (inactive) | 105% (inactive) | 99.8% (inactive) | 1.17% (inactive) | 0.51% (inactive)
CC(Oc1ccc2oc(-c3ccccc3)c(C(=O)O)c2c1)C(=O)O (stereo unspecified) | 95.5 | 77.5% (inactive) | 95.5% (inactive) | 103% (inactive) | 103% (inactive) | 6.43% (inactive) | 96.3 | 103 | -4.86% (inactive) | -6% (inactive) | -7.27% (inactive) | 2.06% (inactive) | -1.56% (inactive) | 99.3% (inactive) | 102% (inactive) | 1.73% (inactive) | 4.67% (inactive)
COc1ccc(CNC(=O)c2cnc3n(c2=O)CCS3)cc1 | 81.5 | 87.5% (inactive) | 81.5% (inactive) | 90.6% (inactive) | 94.9% (inactive) | -3.02% (inactive) | 97.9 | 94.9 | -3.87% (inactive) | -2.17% (inactive) | 5.72% (inactive) | 4.27% (inactive) | -1.21% (inactive) | 95.8% (inactive) | 98.3% (inactive) | 3.5% (inactive) | 2.5% (inactive)
CC(C)C(=O)Nc1ccc(-c2nc3cccnc3o2)cc1 | 93.5 | 82% (inactive) | 93.5% (inactive) | 128% (inactive) | 95.2% (inactive) | -4.14% (inactive) | 99.4 | 95.2 | 1.03% (inactive) | -5.33% (inactive) | -11.7% (inactive) | -2.21% (inactive) | 1.32% (inactive) | 101% (inactive) | 104% (inactive) | 2.22% (inactive) | 1.35% (inactive)
Cc1cccc(-n2ncc3c(NCc4cccnc4)ncnc32)c1 | 95.5 | 93% (inactive) | 95.5% (inactive) | 99.3% (inactive) | 88% (inactive) | -3.23% (inactive) | 91.2 | 88 | -4.8% (inactive) | 0.5% (inactive) | -8.17% (inactive) | -8.12% (inactive) | -0.52% (inactive) | 89.4% (inactive) | 87.5% (inactive) | 2.54% (inactive) | 2.13% (inactive)
COc1ccc(N(C)C(=O)CCS(=O)(=O)c2cccc3nonc23)c(OC)c1 | 89 | 86.5% (inactive) | 89% (inactive) | 95.7% (inactive) | 104% (inactive) | 9.71% (inactive) | 93.9 | 104 | -6.71% (inactive) | -3.49% (inactive) | -16.1% (inactive) | -20.6% (inactive) | -0.31% (inactive) | 100% (inactive) | 98.8% (inactive) | 1.43% (inactive) | 3.65% (inactive)
CCOc1ccc(N(C(C)C(=O)NC2CCCCCC2)S(C)(=O)=O)cc1 (stereo unspecified) | 90.5 | 98.5% (inactive) | 90.5% (inactive) | 101% (inactive) | 94.1% (inactive) | 1.44% (inactive) | 92.7 | 94.1 | -2.69% (inactive) | -3.83% (inactive) | -1.18% (inactive) | -21% (inactive) | -2.2% (inactive) | 100% (inactive) | 90.6% (inactive) | 2.62% (inactive) | 6.94% (inactive)
Cc1[nH]c2ccccc2c(=O)c1CN1CCCCC1 | 99 | 103% (inactive) | 99% (inactive) | 101% (inactive) | 90.5% (inactive) | -0.56% (inactive) | 91.1 | 90.5 | -4.29% (inactive) | -3.67% (inactive) | -17.1% (inactive) | -15.9% (inactive) | -0.38% (inactive) | 97.3% (inactive) | 105% (inactive) | 0.515% (inactive) | -0.21% (inactive)
COc1cc(NC(=O)CC(C)C)ccc1NC(=O)c1ccco1 | 94.5 | 93% (inactive) | 94.5% (inactive) | 103% (inactive) | 109% (inactive) | 15.9% (inactive) | 93.1 | 109 | -3.92% (inactive) | -9.68% (inactive) | -3.81% (inactive) | -1.97% (inactive) | -0.27% (inactive) | 100% (inactive) | 96.2% (inactive) | 0.825% (inactive) | 0.51% (inactive)
COC(=O)NCC(c1cccnc1)N1CCOCC1 (stereo unspecified) | 97 | 95.5% (inactive) | 97% (inactive) | 103% (inactive) | 95.7% (inactive) | 2.39% (inactive) | 93.3 | 95.7 | -0.64% (inactive) | -4.83% (inactive) | -1.88% (inactive) | -7.24% (inactive) | 0.99% (inactive) | 102% (inactive) | 99.6% (inactive) | 0.015% (inactive) | -0.26% (inactive)
Cc1ccc(-c2nc3cnccn3c2Nc2ccc3c(c2)OCO3)o1 | 91.5 | 90.5% (inactive) | 91.5% (inactive) | 92.4% (inactive) | 77.7% (inactive) | -13.6% (inactive) | 91.3 | 77.7 | -6.53% (inactive) | -2.83% (inactive) | -15.8% (inactive) | 3.3% (inactive) | -3.1% (inactive) | 95.8% (inactive) | 91.9% (inactive) | 1.34% (inactive) | 12.5% (inactive)
COc1cc2c(cc1OC)CN(C(=O)CSc1nc3[nH]ncc3c(=O)n1-c1ccccc1)CC2 | 105 | 97% (inactive) | 105% (inactive) | 79.7% (inactive) | 91.7% (inactive) | 11.6% (inactive) | 80.1 | 91.7 | -4.93% (inactive) | -2.62% (inactive) | 0.33% (inactive) | -24.6% (inactive) | -1.5% (inactive) | 101% (inactive) | 90.9% (inactive) | 1.19% (inactive) | 2.58% (inactive)
O=C(Cn1ncc2c1-c1ccccc1OC2)N1CCN(c2ccccn2)CC1 | 91.5 | 108% (inactive) | 91.5% (inactive) | 101% (inactive) | 89.7% (inactive) | 4.26% (inactive) | 85.5 | 89.7 | -2.05% (inactive) | 0.67% (inactive) | -9.33% (inactive) | -14.6% (inactive) | -1.13% (inactive) | 99.9% (inactive) | 92.7% (inactive) | 0.525% (inactive) | 3.36% (inactive)
COc1ccc(C(=O)CN2C3=NCCCN3c3ccccc32)cc1OC | 89 | 109% (inactive) | 89% (inactive) | 81.3% (inactive) | 82.4% (inactive) | 5.29% (inactive) | 77.1 | 82.4 | -0.39% (inactive) | 2.5% (inactive) | -6.53% (inactive) | -6.88% (inactive) | -2.15% (inactive) | 56.2% (inactive) | 64.7% (inactive) | 1% (inactive) | 2.03% (inactive)
Cc1ccc(C)c(C(=O)CC2(O)C(=O)N(C)c3ccccc32)c1 (stereo unspecified) | 112 | 113% (inactive) | 112% (inactive) | 105% (inactive) | 92.2% (inactive) | 10.1% (inactive) | 82.1 | 92.2 | -4.68% (inactive) | -1.5% (inactive) | -8.69% (inactive) | -12.9% (inactive) | -0.65% (inactive) | 107% (inactive) | 97.2% (inactive) | 3.41% (inactive) | -0.11% (inactive)
COC(=O)C1(C#N)C(c2ccccc2)C1(C(=O)OC)C(=O)OC (stereo unspecified) | 117 | 90% (inactive) | 117% (inactive) | 105% (inactive) | 102% (inactive) | 11.3% (inactive) | 90.8 | 102 | -3.47% (inactive) | 0.65% (inactive) | -6.71% (inactive) | -6.54% (inactive) | -1.92% (inactive) | 77.4% (inactive) | 97.7% (inactive) | 1.43% (inactive) | 2.51% (inactive)
CC1Cc2nc(SCC(=O)Nc3nccs3)n(C)c(=O)c2S1 (stereo unspecified) | 90 | 89% (inactive) | 90% (inactive) | 72.7% (inactive) | 77.8% (inactive) | -0.05% (inactive) | 77.8 | 77.8 | -5.07% (inactive) | -1.67% (inactive) | -2.9% (inactive) | -5.05% (inactive) | -2.52% (inactive) | 105% (inactive) | 96.7% (inactive) | 1.56% (inactive) | 6.27% (inactive)
Cc1cccc(OCCNC(=O)c2ncn[nH]2)c1 | 100 | 108% (inactive) | 100% (inactive) | 92.5% (inactive) | 91.9% (inactive) | 3.36% (inactive) | 88.5 | 91.9 | 0% (inactive) | -5.17% (inactive) | -12.5% (inactive) | -4.79% (inactive) | 0.64% (inactive) | 94.2% (inactive) | 99.7% (inactive) | 1.01% (inactive) | -0.32% (inactive)
